# Measured values: the supplement of paper PMC9694430
# Legend:
# Assay in all cases: thermal shift delta Tm vs DMSO control; higher = stronger stabilization (binding)
# Details in all cases: 12.5 µM; protein concentration 2 µM
# LOC_OS01G01410-cb001 = system: LOC_OS01G01410-cb001
# Procedure, shortened: (§1)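 Rice kinase domain constructs, made in E. coli and purified, were placed in 96-well plates at 2 μM in 19.5 μl of 100 mM potassium phosphate pH 7.5, 150 mM NaCl, 10% glycerol and 5 × SYPRO Orange, with compound in DMSO. A temperature ramp from 25°C to 95°C at 0.05°C/s was used for differential scanning fluorimetry. The melting temperature shift is a triplicate mean compared with DMSO-only protein, derived from Boltzmann fits.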
# LOC_OS01G02750-cb003 = system: LOC_OS01G02750-cb003
# Procedure, shortened: as §1
# LOC_OS01G10900-cb004 = system: LOC_OS01G10900-cb004
# Procedure, shortened: as §1
# LOC_OS01G13800-cb001 = system: LOC_OS01G13800-cb001
# Procedure, shortened: as §1
# LOC_OS01G14860-cb001 = system: LOC_OS01G14860-cb001
# Procedure, shortened: as §1
# LOC_OS01G21960-cb002 = system: LOC_OS01G21960-cb002
# Procedure, shortened: as §1
# LOC_OS01G39600-cb002 = system: LOC_OS01G39600-cb002
# Procedure, shortened: as §1
# LOC_OS01G48390-cb002 = system: LOC_OS01G48390-cb002
# Procedure, shortened: as §1
# LOC_OS01G51400-cb002 = system: LOC_OS01G51400-cb002
# Procedure, shortened: as §1
# LOC_OS01G52050-cb004 = system: T1, LOC_OS01G52050-cb004
# T1 sequence (whole entry): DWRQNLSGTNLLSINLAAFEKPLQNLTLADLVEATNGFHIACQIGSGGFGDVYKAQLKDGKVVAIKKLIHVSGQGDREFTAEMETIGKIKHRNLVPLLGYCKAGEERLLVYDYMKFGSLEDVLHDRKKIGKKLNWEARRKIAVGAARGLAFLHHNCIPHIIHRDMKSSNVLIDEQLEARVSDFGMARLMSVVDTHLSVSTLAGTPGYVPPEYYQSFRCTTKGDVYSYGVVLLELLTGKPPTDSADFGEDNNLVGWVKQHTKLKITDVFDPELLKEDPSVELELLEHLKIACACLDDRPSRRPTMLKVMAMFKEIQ
# Procedure, shortened: as §1
# LOC_OS01G57100-cb003 = system: LOC_OS01G57100-cb003
# Procedure, shortened: as §1
# LOC_OS01G60330-cb001 = system: LOC_OS01G60330-cb001
# Procedure, shortened: as §1
# LOC_OS01G60700-cb002 = system: LOC_OS01G60700-cb002
# Procedure, shortened: as §1
# LOC_OS01G63280-cb003 = system: LOC_OS01G63280-cb003
# Procedure, shortened: as §1
# LOC_OS01G67340-cb003 = system: LOC_OS01G67340-cb003
# Procedure, shortened: as §1
# LOC_OS01G70970-cb002 = system: LOC_OS01G70970-cb002
# Procedure, shortened: as §1
# LOC_OS02G07810-cb001 = system: LOC_OS02G07810-cb001
# Procedure, shortened: as §1
# LOC_OS02G08530-cb003 = system: LOC_OS02G08530-cb003
# Procedure, shortened: as §1
# LOC_OS02G14120-cb001 = system: LOC_OS02G14120-cb001
# Procedure, shortened: as §1
# LOC_OS02G17970-cb001 = system: LOC_OS02G17970-cb001
# Procedure, shortened: as §1
# 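Also: purified Escherichia coli-expressed rice kinase domain construct.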
SMILES,thermal shift delta Tm (LOC_OS01G01410-cb001) [°C],thermal shift delta Tm (LOC_OS01G02750-cb003) [°C],thermal shift delta Tm (LOC_OS01G10900-cb004) [°C],thermal shift delta Tm (LOC_OS01G13800-cb001) [°C],thermal shift delta Tm (LOC_OS01G14860-cb001) [°C],thermal shift delta Tm (LOC_OS01G21960-cb002) [°C],thermal shift delta Tm (LOC_OS01G39600-cb002) [°C],thermal shift delta Tm (LOC_OS01G48390-cb002) [°C],thermal shift delta Tm (LOC_OS01G51400-cb002) [°C],thermal shift delta Tm (LOC_OS01G52050-cb004) [°C],thermal shift delta Tm (LOC_OS01G57100-cb003) [°C],thermal shift delta Tm (LOC_OS01G60330-cb001) [°C],thermal shift delta Tm (LOC_OS01G60700-cb002) [°C],thermal shift delta Tm (LOC_OS01G63280-cb003) [°C],thermal shift delta Tm (LOC_OS01G67340-cb003) [°C],thermal shift delta Tm (LOC_OS01G70970-cb002) [°C],thermal shift delta Tm (LOC_OS02G07810-cb001) [°C],thermal shift delta Tm (LOC_OS02G08530-cb003) [°C],thermal shift delta Tm (LOC_OS02G14120-cb001) [°C],thermal shift delta Tm (LOC_OS02G17970-cb001) [°C]
Cc1cc(Nc2nc(N[C@@H](C)c3ccc(F)cc3)c(C#N)cc2F)n[nH]1,4.59,1.83,0.46,-0.07,5.09,1.28,4.3,5.61,0.07,0.63,0.56,7.34,0.15,0.61,-0.08,1.7,0.48,1.49,7.95,0.2
COc1cc2ccc(=O)oc2cc1O [Scopoletin],-0.07,0.35,0.25,-0.08,0.39,0.11,-0.27,-0.08,0.18,0.81,0.91,0.02,-0.06,-0.04,-0.05,0.41,-1.02,0.39,0.77,1.18
O=C1NC(=O)/C(=C/c2ccc3c(c2)OC(F)(F)O3)S1,0.72,0.45,0.16,0.44,0.39,1.11,0.17,0.77,0.53,0.79,2.63,0.63,1.33,0.41,0.47,0.52,1.34,0.96,-0.18,0.93
CO[C@H]1C[C@@H]2CC[C@@H](C)[C@@](O)(O2)C(=O)C(=O)N2CCCC[C@H]2C(=O)O[C@H]([C@H](C)C[C@@H]2CC[C@@H](OC(=O)C(C)(CO)CO)[C@H](OC)C2)CC(=O)[C@H](C)/C=C(\C)[C@@H](O)[C@@H](OC)C(=O)[C@H](C)C[C@H](C)/C=C/C=C/C=C/1C,1,0.76,0.53,0.18,0,0.4,0.18,0.44,0.1,0.73,1.06,1.91,0.66,0.23,-0.48,0.3,0.33,0.57,0.93,0.36
COc1ccc2c(c1)[C@]1(C[C@H]1c1ccc3c(/C=C/c4ccc(CN5C[C@@H](C)O[C@@H](C)C5)cc4)n[nH]c3c1)C(=O)N2,1.94,8.4,1.53,-0.69,1.2,0.67,2.15,1.77,1.27,4.31,2.82,-0.26,0.64,1.2,2.12,2.01,-0.49,1.45,7.54,0.31
Fc1ccc2[nH]ccc2c1-c1nc(N2CCOCC2)c2sc(CN3CCN(CC4CC4)CC3)cc2n1,0.26,0.77,2.96,-0.36,0.37,-0.01,-0.27,0.62,-0.02,0.03,1.16,0.82,1.22,0.86,0.95,0.31,0.15,0.45,0.72,0.68
Cc1ccc(Nc2nccc(N(C)c3ccc4c(C)n(C)nc4c3)n2)cc1S(N)(=O)=O [Pazopanib],2.16,0.45,1.67,-0.48,0.04,0.56,1.25,4.34,0.23,0.91,0.76,3.85,1.11,0.59,0.96,0.44,0.68,1.82,3.43,0.74
N#Cc1ccc2ncnc(NCCc3ccccc3)c2c1 [Senexin A],1.49,1.5,0.41,0.25,0.78,0.95,0.66,0.42,0.41,2.96,-0.12,0.74,-0.36,0.25,0.38,0.3,-0.71,2.47,2.47,0.28
C=CC(=O)N1CCN(CCCn2c(=O)c(-c3c(Cl)c(OC)cc(OC)c3Cl)cc3cnc(NC)nc32)CC1,0.19,0.26,0.4,-0.37,0.42,0.28,0.11,0.23,0.12,0.46,1.48,-0.24,0.2,-0.06,0.02,0.17,-0.82,0.53,0.67,-0.31
CNC(=O)c1ccccc1Sc1ccc2c(/C=C/c3ccccn3)n[nH]c2c1 [Axitinib],2,0.59,0.25,-0.18,0.29,0.14,1.08,0.12,0.04,0.17,0.01,1.21,1.17,0.65,-0.05,0.68,0.49,0.53,3.54,-0.24
